Data taken from PubChem BioAssay AID624305 (National Center for Advancing Translational Sciences (NCATS), 2012).
Inconclusive results are not listed. Active and inactive are the calls of the source. The call rests on the fitted dose curve; in most records, active means well fitted activation curve with a large enough effect; inconclusive means small, poorly fitted or top-dose-only effect; inactive means no such curve, though single readings can be large or run the other way.

Experiment: qHTS assay for re-activators of p53 using a Luc reporter: Hit Validation; further: nearly all actives have a fitted effect of over 75% in size; on activation: 0% is about no effect
Settings: p53-responsive luciferase reporter cells, luminescence, H1299 line expressing heat-sensitive Ala138Val p53; series mostly up to 46.1 µM; activation: at the top concentration
In short: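 Hit confirmation with a 1:5 dilution series, at 37 deg C for 24 hrs, in H1299 cells co-expressing temperature-sensitive p53-A138V and p53-responsive luciferase. Nocodazole served as control; luminescence read after 10 min with detection reagent.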
Potency means the concentration at half of the fitted maximal effect.

Potency, active:
O=C(CCS(=O)(=O)c1ccccc1)Nc1ccc(-c2nc3ccccc3s2)cc1 651 nM
O=C(Oc1ccccc1/C=C\C(=O)c1cc2ccccc2o1)c1cccc(F)c1 206 nM
Cn1c(-c2ncc(F)cc2F)cc2onc(-c3c(F)cccc3Cl)c2c1=O 2590 nM
Cc1ccc(NC(=O)c2ccc3nc[nH]c3c2)cc1C 23100 nM
CC(=O)NC1=C(Nc2ccc(N(C)C)cc2)C(=O)c2ccccc2C1=O 9200 nM
Clc1ccc(-c2cn3c(n2)-c2ccccc2C3)cc1Cl 10300 nM
Cc1cccc(-c2noc(CCC(=O)N3CCN(c4cc(C)ccc4C)CC3)n2)c1 23100 nM
Cc1ccnc(NC(=O)c2sc3cc(Cl)ccc3c2Cl)c1 2910 nM
O=C(Nc1nc2c(s1)CCCC2)C1COc2ccccc2O1 (stereo not drawn) 231 nM
Cc1ccc2cc(CCNC(=O)c3ccco3)c(=O)[nH]c2c1C 2310 nM
c1ccc(-c2ccc(-c3ccccn3)nn2)nc1 82 nM
CC(C)(C)c1ccc(/C=C2\SC(=O)N(CCNC(=O)c3cccc(S(=O)(=O)N4CCOCC4)c3)C2=O)cc1 1840 nM
COc1ccc2nc(SCc3ccccc3)nc(C)c2c1 1460 nM
O=c1cc(-c2ccc3c(c2)OCCO3)oc2ccc(Cl)cc12 820 nM
Cc1ccc(NC(=S)NC(=O)c2cccs2)cc1F 9200 nM
CCCCc1ccc(NC(=S)N2CCCC(CO)C2)cc1 (stereo not drawn) 651 nM

activation, inactive:
COc1ccc(NC(=O)CN(C)CC(=O)Nc2ccccc2SC)cc1 -11.5%
CCOC(=O)c1c(NC(=O)C2COc3ccccc3O2)sc2c1CCN(Cc1ccccc1)C2 (stereo not drawn) -4.69%
CCn1c(=N)n(CCOc2ccc(OC)cc2)c2ccccc21 -8.85%
COc1ccc(C2/C(=C(/O)c3ccc(C)cc3)C(=O)C(=O)N2CCCN2CCOCC2)cc1 (stereo not drawn) -17.2%
C/C(CC(C)C)=N\NC(=O)Nc1ccccc1 29.2%
COc1ccc(CC(=O)Nc2ccc(C(=O)Nc3ccccc3C(=O)O)cc2)cc1OC 3.12%
C=Cc1ccc(Cn2c(=O)n(CCCOC)c(=O)c3sccc32)cc1 -8.85%
CCOc1ccc(-c2cnc3ccccc3n2)cc1 -85.9%
O=C(Nc1nnc(-c2cccs2)o1)c1cccc(Oc2ccccc2)c1 -32.3%
CC1Cc2ccccc2N1C(=O)COC(=O)C1(c2ccccc2F)CCCC1 (stereo not drawn) 80.2%
Cc1cc(C)c2nc(NNC(=O)c3ccc(S(=O)(=O)N4CCCC(C)C4)cc3)sc2c1 (stereo not drawn) -83.9%
Cc1nn(-c2ccccc2)c(N)c1Sc1ccc([N+](=O)[O-])cc1 3.12%
COc1ccc(C(=O)NC2CCc3ccccc32)cc1OC1CCN(C(C)C)CC1 (stereo not drawn) 28.6%
COc1ccc(N2CCN(CC(=O)Nc3ccc(C)cc3)CC2)cc1 -1.56%
Cc1ccc(CSc2nc3ccncc3[nH]2)cc1 -42.2%
Cc1noc(C)c1C(=O)Nc1nc(-c2ccc(F)cc2)cs1 -25% [at 9.22 µM]
O=C(CSCC(=O)Nc1cccc([N+](=O)[O-])c1)Nc1ccccc1 -1.56%
O=C(N/N=C/c1ccccc1O)C1CC(=O)N(c2ccc(Cl)cc2)C1 (stereo not drawn) -78.6%
CCCN1C(=O)SC(CC(=O)Nc2ccccc2C)C1=O (stereo not drawn) 12.4% [at 9.22 µM]
Cc1ccc(C)n1-c1sc2c(c1C(=O)O)CCCC2 16.1%
O=S(=O)(CCOc1ccccc1)c1nc2ccccc2[nH]1 -10.9%
Cc1cc(CC(C)C)n(-c2nc3ccccc3c(=O)n2OCC(N)=O)n1 26%
